High-throughput results (PubChem)
FLuc inh = inhibitors of firefly (Photinus pyralis) luciferase; P08659; purified P. pyralis luciferase, luminescence, biochemical; Potency, µM (top dose mostly 115 µM), hits mostly inhibitors; 76,000 tested, 2.5% active; note: nearly all actives have a fitted effect of over 65% in size
Target sequence (P08659 whole entry, looked up): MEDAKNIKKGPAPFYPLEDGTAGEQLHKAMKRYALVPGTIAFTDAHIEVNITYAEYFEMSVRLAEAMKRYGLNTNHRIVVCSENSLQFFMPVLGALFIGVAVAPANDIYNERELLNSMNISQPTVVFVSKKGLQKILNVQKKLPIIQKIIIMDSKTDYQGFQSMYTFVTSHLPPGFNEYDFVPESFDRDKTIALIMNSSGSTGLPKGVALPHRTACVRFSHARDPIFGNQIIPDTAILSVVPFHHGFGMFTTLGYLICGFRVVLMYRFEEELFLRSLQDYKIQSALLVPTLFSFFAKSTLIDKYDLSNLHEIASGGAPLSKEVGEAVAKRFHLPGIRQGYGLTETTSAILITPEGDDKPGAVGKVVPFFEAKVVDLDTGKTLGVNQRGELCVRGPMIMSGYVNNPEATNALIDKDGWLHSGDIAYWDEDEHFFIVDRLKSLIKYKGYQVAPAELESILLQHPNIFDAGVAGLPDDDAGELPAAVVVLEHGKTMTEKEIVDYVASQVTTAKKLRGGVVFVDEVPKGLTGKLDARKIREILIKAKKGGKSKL
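Biochemical qHTS: compound (6-point titration) added to 10uM D-luciferin plus 10uM ATP in Tris acetate pH 7.5 buffer with Mg, Tween-20 and BSA, then purified enzyme at 10nM; light output imaged.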
NIH3T3 tox = cytotoxic compounds in NIH 3T3 cells; NIH 3T3 viability, CellTiter-Glo ATP luminescence, 48-72 h; Potency, µM (titrated, usually from 96.7 µM), without a hit: at the top dose activity change, negative = cytotoxicity, actives largely listed as inhibitors; 94,000 tested, 4.3% active; AID 1345082; note: nearly all actives have a fitted effect of over 55% in size
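Luminescent ATP readout (CellTiter-Glo, 10 min RT) after 48 or 72 hr compound exposure of NIH 3T3 cells seeded at 400 cells/well in 1536-well format; quantitative HTS.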
HEK cytotox = HEK 293 cell cytotoxicity; 94,000 tested, 6.6% active; HEK 293 viability, ATP luminescence (CellTiter-Glo), 48-72 h; Potency, µM (top dose mostly 115 µM), for inactives: at the top dose activity change, negative = cytotoxicity, most hits filed as inhibitors; AID 1345083; note: nearly all actives have a fitted effect of over 60% in size
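HEK 293 seeded at 250 cells/well receive compound via pintool. After 48 or 72 hr at 37 degree Celsius, 5% CO2 and 95% humidity, CellTiter-Glo is dispensed and luminescence read following 10 min at room temperature.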
hNpr1 antagonist = human Npr1 receptor antagonism | P16066 | HEK293 hNpr1 GloSensor cGMP, ANP-stimulated luminescence | Potency, µM (doses to about 46.3 µM), for inactives: top-dose activity change, negative = inhibition, usual class: inhibitors | 76,000 tested, 1.6% active | AID 1347048; calls by dose curve; note: nearly all actives have a fitted effect of over 60% in size
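HEK293 cells stably expressing human Npr1 and cGMP GloSensor pGS-40F, loaded 2 h with 2% GloSensor reagent, given compound 30 min at room temperature. Luminescence read before and 20 min after 0.1 nM hNppA.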
* marks the source's active call; other numbers are inactive results; ! = a repeat was not active; [ ] = remark or other dose. The list is not random: actives were taken first. Their share in the collection is about 11%. Unless noted, calls come from the whole dose curve; as a rule, active = well fitted curve in the direction sought with a large enough effect; inconclusive = small, poorly fitted or top-dose-only effect, or another doubt; inactive = no such curve, though single readings can be large; an effect the other way counts as inactive or inconclusive. % is set by controls: 0 for no effect and ±100 for the full control effect; potency is the fitted concentration of half-maximal effect.

`O=C(C1CCN(c2nccc(Nc3ccccc3Cl)n2)CC1)N1CCC(Cc2ccccc2)CC1` gave NIH3T3 tox inconclusive and HEK cytotox 25µM*.
O=C(CCCN1C(=O)COc2ccc(C(=O)COc3cccc(Cl)c3)cc21)NCC1CC1 was read as FLuc inh inactive, NIH3T3 tox -12%, HEK cytotox inconclusive and hNpr1 antagonist -13%.
CN1CCN(C(=O)c2cc(COc3ccc(F)cc3F)on2)CC1c1ccccc1 (centres undefined) was read as FLuc inh inactive, NIH3T3 tox inconclusive, HEK cytotox 20µM* and hNpr1 antagonist -21%.
COc1ccc2c(c1)CN(Cc1ccccc1)C(=O)CCN2C(C)=O was read as NIH3T3 tox inconclusive and HEK cytotox -20%.
For CCOc1cc(C)c(CN2CCCC(O)(CN(C)C)C2)cc1C(C)C (centres undefined) the results were FLuc inh inactive, NIH3T3 tox 40µM*, HEK cytotox 35µM* and hNpr1 antagonist 1%.
COc1ccc(-c2cc(N3CCCC(NC(=O)c4ccc(C)cc4)C3)n[nH]2)cc1 (centres undefined) was read as FLuc inh inconclusive, NIH3T3 tox inconclusive, HEK cytotox inconclusive and hNpr1 antagonist -9%.
`Cc1cnc(C2CCOCC2)n1C1CCN(C(=O)Nc2ccc3c(c2)OCCO3)CC1` gave FLuc inh 35µM*, NIH3T3 tox -10%, HEK cytotox -17% and hNpr1 antagonist 2%.
`O=C(Nc1ccccc1CCc1ccccn1)C1CCN(c2cnn(Cc3ccccc3)c(=O)c2)C1` (centres undefined) gave FLuc inh inactive, NIH3T3 tox inconclusive, HEK cytotox inconclusive and hNpr1 antagonist -17%.
`COCCCN1CC2(CCN(C(=O)c3ccccc3N(C)C)CC2)CC1=O` gave FLuc inh inactive, NIH3T3 tox -2%, HEK cytotox -3% and hNpr1 antagonist 1%.
`c1cncc(-c2ccnc(NCC(c3cccnc3)N3CCCCC3)n2)c1` (centres undefined) gave FLuc inh inactive, NIH3T3 tox -17%, HEK cytotox inactive and hNpr1 antagonist -1%.
O=C(NCCn1ccn2nc(-c3ccc(F)cc3)cc2c1=O)c1cccc2[nH]ccc12 was read as FLuc inh inactive, NIH3T3 tox inactive, HEK cytotox inactive and hNpr1 antagonist -13%.
For COc1ccccc1-c1ccc(CN2CCCCC2C(=O)NCC2CC2)cc1 (centres undefined) the results were NIH3T3 tox inconclusive and HEK cytotox 45µM*!.
`Cc1cn2nnc(C(=O)N3CCC(C(=O)Nc4cccc(C(C)C)c4)CC3)c2c(=O)[nH]1` gave FLuc inh inactive, NIH3T3 tox inactive, HEK cytotox -6% and hNpr1 antagonist 0%.
Cc1cc(C)cc(C(=O)N2CCCN(C)c3ccccc32)c1 was read as FLuc inh inactive, NIH3T3 tox inconclusive, HEK cytotox 40µM* and hNpr1 antagonist -1%.
Screening O=C(Cc1ccc(F)cc1)Nc1ccc2ncnc(N3CCCCC3)c2c1 returned FLuc inh inactive, NIH3T3 tox 35µM*, HEK cytotox inconclusive and hNpr1 antagonist -16%.
`CC(=O)Nc1ccc(C(=O)N2CCC3(CC2)N=C(c2ccccc2)NO3)cc1` gave FLuc inh 35µM*, NIH3T3 tox 0%, HEK cytotox -1% and hNpr1 antagonist 0%.
O=C(NC1CCCCC1)N1CCCC1c1nncn1C1CCCC1 (centres undefined) was read as NIH3T3 tox -13% and HEK cytotox -9%.
Screening COCCCn1c(=O)c(C(=O)Nc2ccc(F)cc2)nc2cccnc21 returned NIH3T3 tox -27%[138 µM] and HEK cytotox inconclusive.
`O=C(Cc1ccc(F)cc1)N1CCCN(CCc2ccccc2)c2ccccc21` gave NIH3T3 tox 35µM* and HEK cytotox inconclusive.
For CC(=O)c1ccc(NC(=O)N2C[C@@H]3C[C@H](C2)c2ccc(NC(=O)Nc4cccc(F)c4)c(=O)n2C3)cc1 the results were FLuc inh 35µM*, NIH3T3 tox -21%, HEK cytotox -1% and hNpr1 antagonist 1%.
COc1ccc(CN2C(=O)CO[C@H]3CN(C4CCC4)C[C@H]32)cc1 was read as FLuc inh inactive, NIH3T3 tox -21%[138 µM], HEK cytotox inconclusive and hNpr1 antagonist -14%[70.6 µM].
CCN1CCN(C(=O)c2ccc3oc(-c4ccncc4)nc3c2)CC1 was read as NIH3T3 tox -16% and HEK cytotox -16%.
For COCCCNC(=O)N1CCCC(c2nc(C(C)C)no2)CCNC(=O)CC1 (centres undefined) the results were FLuc inh inactive, NIH3T3 tox -3%, HEK cytotox inactive and hNpr1 antagonist 1%.
For CCC(=O)NCC1c2cc(OC)c(OC)cc2CCN1C(=O)NC(C)(C)C (centres undefined) the results were FLuc inh inactive, NIH3T3 tox inactive, HEK cytotox -1% and hNpr1 antagonist 2%.
`Cc1ccc(-c2cccc(CN3CCCC3C(=O)NCC(C)C)c2)cc1Cl` (centres undefined) gave NIH3T3 tox 35µM* and HEK cytotox 40µM*.
For COC(=O)[C@@H]1Cc2ncn(C(C)C)c2CN1S(=O)(=O)c1cccc(C(F)(F)F)c1 the results were FLuc inh inactive, NIH3T3 tox inconclusive, HEK cytotox -24%[172 µM] and hNpr1 antagonist -1%[70.6 µM].
Screening Cn1ncc2c(-c3ccc(Cl)cc3Cl)cc(C(=O)N3CCN(c4ncccn4)CC3)nc21 returned NIH3T3 tox 45µM* and HEK cytotox 32µM*.
For Cn1cccc1CN1CCC2(CC1)CC(=O)c1ccccc1O2 the results were FLuc inh inconclusive, NIH3T3 tox inconclusive, HEK cytotox inconclusive and hNpr1 antagonist -28%[70.6 µM].
Screening O=c1c2nc(N3CCC(c4ccccc4)CC3)ccc2ncn1-c1cccnc1 returned FLuc inh inconclusive, NIH3T3 tox inconclusive, HEK cytotox inconclusive and hNpr1 antagonist 3%[70.6 µM].
O=C1CN(Cc2ccc(-c3cc(F)cc(F)c3)cc2)CCN1c1nccc(Cl)n1 was read as FLuc inh inactive, NIH3T3 tox inconclusive, HEK cytotox 45µM* and hNpr1 antagonist -22%.
COc1ccc(CN2CCC[C@H]2c2nc(-c3cncnc3N)no2)c(O)c1 was read as FLuc inh inactive, NIH3T3 tox inactive, HEK cytotox 0%[172 µM] and hNpr1 antagonist 6%[70.6 µM].
O=c1cc(N2CCOCC2)oc2c(N3CCOCC3)nccc12 was read as FLuc inh inactive, NIH3T3 tox 40µM*, HEK cytotox inconclusive and hNpr1 antagonist 6%[70.6 µM].
`CCCCc1ccc(NC(=O)CN2C(=O)NC(c3ccc(C)cc3)C3=C2COC3=O)cc1` (centres undefined) gave FLuc inh inactive, NIH3T3 tox inconclusive, HEK cytotox 45µM* and hNpr1 antagonist -14%.
O=C(NCc1ccccn1)C1CCN(C(=O)c2ncn3c2COC(c2ccc(Cl)cc2)C3)CC1 (centres undefined) was read as FLuc inh 32µM*, NIH3T3 tox 4%, HEK cytotox -10% and hNpr1 antagonist 1%.
